# Screening results as filed in PubChem.
# CF NFkB inh: blocks PAF-induced NF-kB reporter in cystic fibrosis cells; KKLEB NF-kB-GFP reporter, GFP fluorescence overnight; inhibition, % at 5 µM; 360,000 compounds, 0.86% hits; AID 588850;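 active = at least 50% inhibition at 5 µM, scaled per plate between neutral and stimulator controls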;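 also: PAF is a Pseudomonas aeruginosa culture filtrate used as stimulus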
# MITF TRPM1 inh: MITF TRPM1 promoter inhibition in SK-MEL-5 cells. SK-MEL-5 TRPM1 promoter luciferase, 24 h. inhibition, % at 12.5 µM. 330,000 compounds, 0.83% hits. AID 488899;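 active = mean inhibition across replicates of 60% or more, whatever share of single replicates reaches that level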
# ABHD5-PLIN5 inh: inhibitors of human ABHD5-perilipin-5 interaction. 360,000 compounds, 0.78% hits. inhibition, % at 4 µM. Split G. princeps luciferase complementation, luminescence, 4 h. Q00G26+Q8WTS1;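 active = inhibition above the mean inhibition across every tested compound plus 3 SD, cut at about 22% in these data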
# HIF-2a block: HIF-2a inhibition; AID 624352; 786-0 RCC cells HIF-2a reporter, luciferase luminescence, overnight; 360,000 compounds, 0.72% hits; inhibition, % at 18.8 µM;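 active = inhibition of the luminescence signal of 40% or more relative to plate controls, in a single-dose primary screen at 18.75 µM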
# Peg3 promoter: reduces Peg3 promoter-driven luciferase expression in HeLa. 360,000 compounds, 1.7% hits. HeLa PEG-Prom luciferase reporter, luminescence, overnight. inhibition, % at 20 µM;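 active = inhibition of at least 50% at 20 µM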
# KKLEB cytotox: reduces viability of KKLEB cystic fibrosis airway cells; KKLEB CF airway cells viability, ATPlite luminescence, overnight; stronger effect = lower value; cells stimulated with P. aeruginosa culture filtrate; activity change (cytotoxicity), % at 5 µM; 360,000 compounds, 0.36% hits;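 active = corrected activity change at or below -50% at 5 µM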
# ABHD5 PLIN5 conf: ABHD5-PLIN5 interaction inhibition, confirmed | shares compounds with ABHD5-PLIN5 inh | biochemical ABHD5-PLIN5 interaction, luminescence | inhibition, % at 4 µM | 2,200 compounds, 67% hits; in the data active = inhibition above about 23%
# HNF4 counter: counter-screen for ABHD5-PLIN5 inhibitors: HNF4 split-luciferase; shares compounds with ABHD5-PLIN5 inh; HNF4 dimerization, luminescence, biochemical; inhibition, % at 4 µM; 2,200 compounds, 77% hits; AID 651674;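 active = mean inhibition across replicate wells exceeding the computed hit threshold, cut at about 13% in these data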;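 also: light from luciferase halves that rejoin when HNF4 fusion proteins dimerize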
# Target sequence (P41235 whole entry, looked up, the tested form may be a part): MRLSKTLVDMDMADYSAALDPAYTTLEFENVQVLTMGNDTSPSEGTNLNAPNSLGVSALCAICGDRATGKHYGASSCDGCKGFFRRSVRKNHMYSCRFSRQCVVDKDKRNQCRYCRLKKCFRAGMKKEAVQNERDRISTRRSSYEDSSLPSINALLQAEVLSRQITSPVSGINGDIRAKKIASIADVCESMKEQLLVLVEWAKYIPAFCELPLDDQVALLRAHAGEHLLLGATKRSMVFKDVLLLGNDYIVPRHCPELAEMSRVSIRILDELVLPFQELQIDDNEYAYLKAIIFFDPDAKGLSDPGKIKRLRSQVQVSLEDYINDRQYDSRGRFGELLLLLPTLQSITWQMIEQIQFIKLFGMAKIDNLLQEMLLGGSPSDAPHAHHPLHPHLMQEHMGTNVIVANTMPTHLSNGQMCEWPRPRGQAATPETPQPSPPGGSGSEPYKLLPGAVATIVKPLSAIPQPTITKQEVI
# Numbers stand for hits; i = inactive; nt = no result given; ! = not confirmed by another sample. An excerpt weighted towards active compounds, which were near 3.1% of everything screened.
SMILES,CF NFkB inh,MITF TRPM1 inh,ABHD5-PLIN5 inh,HIF-2a block,Peg3 promoter,KKLEB cytotox,ABHD5 PLIN5 conf,HNF4 counter
O=C1CC(c2ccccc2)CC(=O)C1CS(=O)(=O)c1ccccc1 (stereo not given),i,i,34.0,i,i,i,48.5,104.7
CC(C)CCNC(=O)C1CCC(CNc2c(N3CCCC3)c(=O)c2=O)CC1 (stereo not given),i,i,i,i,i,i,nt,nt
C#CCN(C[C@@H]1[C@@H](OC(=O)NCc2ccc(OC)c(OC)c2)[C@@H](OC(=O)NCc2ccc(OC)c(OC)c2)Cn2c(=O)ccc(=O)n21)S(=O)(=O)c1ccc(C)cc1,i,nt,46,i,i,i,62,21
CN(C)CCOc1ccc(/C(=C(/CCCl)c2ccccc2)c2ccccc2)cc1,i,i,46,i,74,i,75,35
O=C(Cn1c(=O)n(Cc2ccco2)c(=O)c2ccccc21)Nc1cccc(Cl)c1,i,i,42,i,i,i,i,i
O=C(Nc1ccc(NC(=O)c2ccc([N+](=O)[O-])o2)cc1Cl)c1ccco1,i,i,i,i,i,i,nt,nt
CC12CCC(=O)C=C1CCC1C2CCC2(C)C1CCC2(O)C(=O)CO (stereo not given),i,i,i,i,i,i,nt,nt
COCc1cc(=O)[nH]c2cc(NC(=O)c3cccc(OC)c3)c(C)cc12,i,i,i,i,i,i,nt,nt
CCOc1ccc(-c2cc(CCCC(=O)NCCCOC)no2)cc1,i,i,i,i,i,i,nt,nt
O=C(COc1ccccc1Cl)Nc1ccc(N2CCCC2)cc1,i,i,26,i,i,i,45,i
CC(=O)C1=C(C)NC(C)=C(C(C)=O)C1c1ccc(-c2ccccc2Cl)o1,i,i,52,i,i,i,i,38
C/C(=N\NC(=O)c1cc(C2CC2)nc2ccccc12)c1ccc(C)s1,i,i,i,i,i,i,nt,nt
CC(=O)Cc1cc(O)c2ccccc2c1OC(=O)c1ccccc1,i,i,67,i,i,i,84,54
Cc1cccc(NC(=O)C23CCC(C)(C(=O)O2)C3(C)C)c1 (stereo not given),i,i,i,i,i,i,nt,nt
O=C1/C(=C/c2ccc(O)cc2)COc2ccccc21,i,i,25,i,i,i,50,60
O=C(c1ccc(F)cc1)C(CN1CCOCC1)c1ccccc1 (stereo not given),90,90,38,i,105,-68,29,99
Cc1c(NS(=O)(=O)c2cccc(C(=O)NCc3ccco3)c2)c(=O)n(-c2ccccc2)n1C,i,i,25,i,i,i,i,14
O=C(NN=Cc1ccc(Cl)cc1Cl)c1ccccc1,i,nt,i,i,i,i,nt,nt
CN(C)C(=O)c1cccc(-c2cnc3c(NC=O)cc(-c4ccccc4Cl)cn23)c1,i,nt,24,i,i,i,i,i
CCCCNC1C(CC)C(CCC)C(C#N)(C#N)C1(C#N)C#N (stereo not given),80.7,i,28.5,i,i,i,64.1,52.6
O=C(NCCCN1CCOCC1)c1cc(S(=O)(=O)N2CCCCC2)ccc1Cl,i,nt,i,i,i,i,nt,nt
CCc1nn(CC(=O)NCc2ccccc2Cl)c(=O)c2cccn12,i,i,i,i,i,i,nt,nt
O=C(C=Cc1cccc(O)c1)c1ccccc1O,i,i,44.6,i,i,i,93.5,75.1
CC(=O)c1cccc(NC(=O)/C(=C/c2ccco2)NC(=O)c2ccco2)c1,i,i,i,i,i,i,nt,nt
CCOC(=O)c1c(NC(=O)/C=C/C(=O)O)sc(C)c1-c1ccc(C)c(C)c1,i,i,25,i,i,i,i,i
SMILES,CF NFkB inh,MITF TRPM1 inh,ABHD5-PLIN5 inh,HIF-2a block,Peg3 promoter,KKLEB cytotox,ABHD5 PLIN5 conf,HNF4 counter
O=C1C=CC(O)C2(CO)OC12 (stereo not given),i,nt,67,i,i,i,91,91
Cc1cc(C)n(-c2cc(-n3nc(C)cc3C)ncn2)n1,i,i,i,i,i,i,nt,nt
O=C(NC(c1ccc(F)cc1)c1ccc2ccccc2n1)C1CCN(Cc2ccc3ccccc3n2)CC1 (stereo not given),i,nt,i,i,i,i,nt,nt
COc1ccccc1C1CC(c2cccs2)=Nc2ccccc2S1 (stereo not given),i,i,45,i,i,i,i,i
O=C1NC(=Nc2ccc(O)cc2)S/C1=C\C=C\c1ccco1,i,i,33,i,i,i,27,45
Cc1ccc2nc(-c3ccc(SCC(=O)Nc4ccc5c(c4)OCCO5)nc3)[nH]c2c1,i,i,i,i,i,i,nt,nt
OC(CNCC1CCCO1)Cn1c2ccc(Cl)cc2c2cc(Cl)ccc21 (stereo not given),i,i,35,i,106,i,i,i
O=C(Nc1cccc(C(F)(F)F)c1)/C(=C/c1ccco1)NC(=O)c1cccs1,i,i,30,i,i,i,i,i
Fc1ccccc1C1CC(c2ccco2)=Nc2ccccc2S1 (stereo not given),i,i,43,i,i,i,i,91
C#CCOCCOCCOCCNc1nc(N2CCN(C(=O)CCCCCCCCCCNC(=O)[C@H](CCCCN)n3cc(CCCC(=O)O)nn3)CC2)nc(N2CCN(C(=O)CCCCCCCCCCNC(=O)[C@@H]([C@H](C)O)n3cc(C)nn3)CC2)n1,i,i,37,i,i,i,i,i
CC(C)(C)c1cc(=O)n(-c2ccccc2)[nH]1,i,i,26,i,i,i,i,i
Cc1ccc(NC(=O)Cn2c(=O)n(Cc3ccco3)c(=O)c3ccccc32)c(C)c1,i,i,i,i,i,i,nt,nt
COc1cccc(-c2cnc3c(NC=O)cc(-c4ccoc4)cn23)c1,i,nt,26,i,i,i,30,37
